Measured values taken from the supplement of paper PMC10338343.
± gives the standard deviation. In all, about 6,600 sequences were measured (“pre-steady-state target cleavage rate”: median about 0.07, highest 2% from about 0.72 on). Only a selection was taken, and the highest values are over-represented in it overall.

system: MIWI (PIWIL1) piRISC loaded with Kctd7 piRNA (30 nt); assay: pre-steady-state target cleavage rate (min^-1); MIWI and MILI are mouse PIWI proteins and EfPiwi is from a freshwater sponge; tags in brackets are library labels; higher = faster piRNA-guided slicing of the target; details: guide: Kctd7 piRNA 5'p-UGUUAAUCUCUCAGAGAAGGUGACAGUGAU; auxiliary factor: 500 nM mouse GTSF1
Description: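 Cleave-'n-Seq: a library of target RNAs (target site embedded in constant flanks, ACAGCATTCCGCGTTAGTGATATCCG... 5' flank; DNA-blocked outside the site) at 0.1 nM was incubated with 1 nM active mouse MILI or MIWI piRISC (synthetic 5'-monophosphorylated piRNA guide) with or without 500 nM mouse GTSF1 at 33 °C for 1 min to 16 h. Uncleaved targets were sequenced and normalised to non-target controls, and the pooled three trials were fitted to a burst-and-steady-state model to give the pre-steady-state cleavage rate (min^-1; k3 is constrained to at most 1e-4). Sequence is the target site only; target names encode pairing extent (gX:gY) and contiguous / 1-mismatch / 2-mismatch / bulge geometry. Fits with R² ≤ 0 are excluded.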

| Sequence | pre-steady-state target cleavage rate |
| --- | --- |
| UAGACUGUCACGUUCUCUGAGUGAUUAACA | 0.00628 ± 0.0015 |
| AUCACUGUCAUCUUCUCUGAGAGAUUAACA | 0.827 ± 0.041 |
| UAGACUGUCAACCUUCUCUGAGAGAUUAACA | 0.282 ± 0.023 |
| UACAGUGUCACCAUCUCUGAGAGAUUAACA | 0.592 ± 0.036 |
| UAGACUCUCACCUUCUCUGAGAGAUUUUGA | 0.0479 ± 0.011 |
| UUCACUGUCACCUUGUCUGAGAGAUUUUGA | 1.06 ± 0.27 |
| UUCACUGUUACCUUCUCUGAGAGAUUAACA | 0.342 ± 0.032 |
| AUGACUGUCACCUUCUCUGAGAGAUUAACA | 0.771 ± 0.037 |
| UAGACUGUCACCGUUCUCUGAGAGAUUAACA | 0.625 ± 0.041 |
| UAGUCUGUCACCUUCUCUGAGAGUUUAACA | 0.365 ± 0.053 |
| UAGACUGUCACCUCUCUGAGAGAUUAACA | 0.321 ± 0.036 |
| AUCACUGUCAACUUCUCUGAGAGAUUAACA | 0.793 ± 0.045 |
| ACUCACUGUCACCUUCUCUGAGAGAUUAACA | 0.781 ± 0.054 |
| UAGACUGCACCUUCUCUGAGAGAUUAACA | 0.698 ± 0.046 |
| UAGACUGUCACCUUGCUCUGAGAGAUUAACA | 0.358 ± 0.049 |
| UAAACUGUCACCUUCUCUGAGAGAUUAACA | 0.677 ± 0.03 |
| UACACUGUCACCUUGCUCUGAGAGAUUAACA | 1.01 ± 0.17 |
| UACACUGUCACCUUGACUGAGAGAUUUUGA | 0.117 ± 0.039 |
| UAGUGACUCACCUUCUCUGAGAGAUUAAGA | 0.194 ± 0.031 |
| UUCACUGUCACCAUCUCUGAGAGAUUAAGA | 0.134 ± 0.025 |
| UUCACUGUCACCUUGUCUGAGAGAUUUACA | 0.671 ± 0.12 |
| UACACUGGUCACCUUCUCUGAGAGAUUAACA | 0.676 ± 0.038 |
| UUCACUGUCACCUUCUCUGACGAGAUUAACA | 0.0334 ± 0.0098 |
| AUCACUGUCACCAUCUCUGAGAGAUAAACA | 0.31 ± 0.03 |
| UAGUGACAGUGCCUUCUCUGAGAGAUUAACA | 0.356 ± 0.034 |

| Sequence | pre-steady-state target cleavage rate |
| --- | --- |
| AAGACUGUCACCUUCUCUGAGAGAUUAAGA | 0.238 ± 0.037 |
| UUCACUGUCACCUUCUCUGUGAGAUUAUCA | 0.106 ± 0.025 |
| UAGUGACUCACCUUGUCUGUGAGAUUAACA | 0.0416 ± 0.0061 |
| UUCACUGUCACCGUUCUCUGAGAGAUUAACA | 0.729 ± 0.032 |
| UAGACUGUCACCUUCUCUGAGAGAUAAUGA | 0.00696 ± 0.0033 |
| UAGUGACAGUGGAAGUCUGAGACAUAAACA | < 0.0001 |
| UUCACUGUCUACCUUCUCUGAGAGAUUAACA | 0.208 ± 0.022 |
| UUCACUCACACCUUCUCUGAGAGAUUAAGA | 0.0618 ± 0.011 |
| UUCACUUGUCACCUUCUCUGAGAGAUUAACA | 0.63 ± 0.09 |
| UACACUGUCACCUUGUCUGAGAGAUUUACA | 0.989 ± 0.19 |
| UAGACUCUCACCUUCUCUGAGAGAUUAACA | 0.431 ± 0.029 |
| UACGACUGUCACCUUCUCUGAGAGAUUAACA | 0.746 ± 0.07 |
| AUCACUGUCACCUUCUCUGAGAGUAAAACA | 0.125 ± 0.024 |
| UACACUGUCACGAACUCUGAGAGAUUAACA | 0.131 ± 0.019 |
| UAGACUGUCACCUUCUCUGAGAGGAUUAACA | 0.369 ± 0.036 |
| UUCACUGUGACCUUCUCUGAGAGAUUAUGA | 0.119 ± 0.021 |
| UUCACUGUCACCUCCUCUGAGAGAUUAACA | 0.639 ± 0.021 |
| UAGUGACUCACCCUCUCUGAGAGAUUAACA | 0.415 ± 0.045 |
| AUCACAGUCACCAUCUCUGAGAGAUUAACA | 0.771 ± 0.036 |
| UAGUCUGUCACCAUCUCUGAGAGAUAAACA | 0.246 ± 0.025 |
| AUCACUGUCACCUGCUCUGAGAGAUUAACA | 0.673 ± 0.026 |
| UUCACUCUCACCAUCUCUGAGAGAUUAACA | 0.465 ± 0.024 |
| UAGACUGUCAGCUUCUCUGAGAGAUUAUCA | 0.171 ± 0.024 |
| UAGUCUCUCACCUUCUCUGUGAGAUUAACA | 0.2 ± 0.015 |
| UUCACUGUCACCUCUCUGAGAGAUUAACA | 0.501 ± 0.037 |

| Sequence | pre-steady-state target cleavage rate |
| --- | --- |
| AUCACUGUCACCUUUUCUGAGAGAUUAACA | 0.748 ± 0.029 |
| UAGACUGUCACCUUGUCUGAGAGAUUAUCA | 0.643 ± 0.1 |
| UAGAGUGUCACCAUCUCUGAGAGAUUAACA | 0.741 ± 0.045 |
| UAGUGACAGUCCUUCUCUGAGACAUUAACA | 0.0121 ± 0.0033 |
| UUAACUGUCACCUUCUCUGAGAGAUUAACA | 0.581 ± 0.022 |
| UUGACUGUCACGUUCUCUGAGAGAUUAACA | 0.711 ± 0.037 |
| UUUCACUGUCACCUUCUCUGAGAGAUUAACA | 0.415 ± 0.04 |
| AUCACUGUCAGGUUCUCUGAGAGAUUAACA | 0.653 ± 0.043 |
| UAGACUGUGACCUUCUCUGAGAGAUUAUCA | 0.246 ± 0.033 |
| AUCACUGUCACCUUCUCUGAGAGUUUAUCA | 0.753 ± 0.19 |
| AUCACAGUCACGUUCUCUGAGAGAUUAACA | 0.737 ± 0.026 |
| UACACUGUCACACUUCUCUGAGAGAUUAACA | 0.544 ± 0.023 |
| UAGUGAGUCACCUACUCUGAGAGAUUAAGA | 0.13 ± 0.021 |
| UAGUCUGUCACCUUCUCAGAGAGAUUUUGA | 0.0587 ± 0.02 |
| UAGUCUGUCACCUUCACUGAGAGAUUUUGA | 0.176 ± 0.046 |
| AUCACUGUCGACCUUCUCUGAGAGAUUAACA | 0.172 ± 0.017 |
| UAGACUGUCAGCUUCUCUGAGAGAUUAACA | 0.753 ± 0.05 |
| UAGCCUGUCACCUUCUCUGAGAGAUUAACA | 0.752 ± 0.056 |
| UAGUGACACACCUUCUGUGAGAGAUUAUGA | 0.015 ± 0.007 |
| UAGUGAGUCACCUUCACUGAGAGAUUUACA | 0.203 ± 0.036 |
| AUCACUGUCACCUUCAUCUGAGAGAUUAACA | 0.275 ± 0.053 |
| UAGUGACACACGUUGUCUGAGAGAUUAACA | 0.0596 ± 0.011 |
| AUCUCUGUCACCUACUCUGAGAGAUUAACA | 0.627 ± 0.042 |
